The source of these data is PubChem BioAssay AID1210 (NMMLSC, 2008).

The structures appear in SMILES notation. Values without a mark were called inactive. Active and inactive are the calls of the source.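 The calls were made as follows: active = blocks over 70% of labeled estradiol binding at 10 µM, or over a set limit at 100 nM; inactive = the rest.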

Sequence of Estrogen receptor beta (Homo sapiens) (Q92731 whole entry, looked up): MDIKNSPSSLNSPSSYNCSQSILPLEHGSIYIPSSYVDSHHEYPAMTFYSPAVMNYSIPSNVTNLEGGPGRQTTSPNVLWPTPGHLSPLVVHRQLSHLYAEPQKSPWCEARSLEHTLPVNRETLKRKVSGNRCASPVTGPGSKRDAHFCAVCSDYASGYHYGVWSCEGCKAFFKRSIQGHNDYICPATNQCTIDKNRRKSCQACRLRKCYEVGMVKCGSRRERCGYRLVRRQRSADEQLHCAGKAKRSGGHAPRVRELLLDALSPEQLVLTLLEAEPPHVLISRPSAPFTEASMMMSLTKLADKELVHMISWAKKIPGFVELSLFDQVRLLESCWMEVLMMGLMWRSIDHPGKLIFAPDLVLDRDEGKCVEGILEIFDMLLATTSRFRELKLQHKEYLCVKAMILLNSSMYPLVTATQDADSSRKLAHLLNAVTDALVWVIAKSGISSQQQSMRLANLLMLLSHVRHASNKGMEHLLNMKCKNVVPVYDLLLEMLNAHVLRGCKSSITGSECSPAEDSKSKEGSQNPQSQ

This assay concerns the target Estrogen receptor beta (Homo sapiens) (UniProt Q92731). In words: displacement of fluorescent estrogen from ERbeta – cell-based, Cos7 ERbeta-GFP, flow cytometry, primary screen (AID 1210).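 Also: 0% = DMSO vehicle wells and 100% = complete loss of labeled estradiol signal.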 The conditions noted are these: fluorescent estrogen binding, at 10 µM, hits give high values.
Regarding `CC1(C)N=C(N)N=C(N)N1c1ccc(C(=O)O)cc1`, the inhibition is 22%.
For `CCOc1cc(N2CCOCC2)c(OCC)cc1NC(=O)c1cc(-c2ccco2)nc2ccccc12` the value was 47%.
With `COc1ccc(-c2cn3c(C)c(C(=O)Nc4ccncc4)sc3n2)cc1`, the inhibition is 60%.
For `CCN1CCN(Cc2c(O)c(Cl)cc3c(C)cc(=O)oc23)CC1` the value was 31%.
With `CCN(c1ccccc1)S(=O)(=O)c1ccc2[nH]cc(C(=O)NCCOC)c(=O)c2c1` the figure was 35%; with `Cc1ccnc(NS(=O)(=O)c2ccc(NC(=O)Cc3cccs3)cc2)n1`, 38%.
With `COc1ccc(N2Cc3cccc(C(=O)O)c3C2=O)cc1`, the inhibition is 42%.
For `O=C1Nc2ccccc2SC(c2ccccc2)C1O` (stereo not drawn) the value was 56%.
For `COc1ccc(NC(=O)CN(c2ccccc2)S(=O)(=O)N(C)C)cc1OC`, the inhibition is 40%.
As for `C[C@]12CC[C@@H]3c4ccc(O[C@@H]5O[C@H](C(=O)O)[C@@H](O)[C@H](O)[C@H]5O)cc4CC[C@H]3[C@@H]1C[C@@H](O)[C@@H]2O`, the inhibition was 52%.
For `CCCCn1c(=O)[nH]c2nc3cc(N)ccc3nc2c1=O` the value was 31%.
With `CC(C)CN(C(=O)COC(=O)c1cc2c(s1)CCC2)C1CCS(=O)(=O)C1` (stereo not drawn) the figure was 25%; with `C[C@]12CC[C@@H]3c4ccc(O)cc4C(=O)C[C@H]3[C@@H]1CC[C@@H]2O`, 45% (active); with `NC(=O)c1oc2ccccc2c1NC(=O)c1nc2ccccc2s1`, 39%.
With `COc1cc(O)c2c(=O)c3c(OC)c(O)ccc3oc2c1` the figure was 41%.
On to `Nc1ccc(N2CCN(C(=O)c3ccco3)CC2)cc1`, for which the inhibition was 49%.
For `Cc1nn(-c2ccccc2)c2sc(C(=O)c3c(N)n(C)c(=O)n(C)c3=O)cc12` the value was 22%.
With `COc1ccc(-c2ccc(=O)[nH]n2)cc1` the figure was 0%; with `O=C(COC(=O)c1ccccc1Oc1ccccc1)NCc1ccco1`, 16%; with `CC1Cc2ccccc2N1C(=O)CSc1nnc(-c2ccc(S(=O)(=O)N3CCCC3)cc2)o1` (stereo not drawn), 54%.
With `COCCOC(=O)c1[nH]c2c(c1C)C(=O)CC(c1ccco1)C2` (stereo not drawn) the figure was 35%; with `Cn1ccnc1SCC(=O)Nc1ccc2nc(SCC(=O)NC3CC3)sc2c1`, 46%.
Take `O=C1N/C(=C\c2ccc(O)cc2)C(=O)c2ccccc21`: the inhibition is 21%.
Regarding `Cc1cc(C)c(S(=O)(=O)/N=C2\C=CC(=O)C(Cl)=C2)c(C)c1`, the inhibition was 0%.
For `O=c1[nH]cnc2c1sc1nc3c(c(-c4ccc(Cl)cc4)c12)CCC3` the value was 51%.
With `Cc1ccc(-c2n[nH]c(=S)n2/N=C/C=C\c2ccccc2[N+](=O)[O-])cc1` the figure was 74% (active); with `CCCc1nnc2n1N=C(c1ccc(-c3cc(Cl)ccc3Cl)o1)CS2`, 43%; with `Cc1cc(O)ccc1C1(c2ccc(O)cc2C)OC(=O)c2ccccc21`, 36%.
For `Nc1ccc(-n2cnc3cc([N+](=O)[O-])ccc32)cc1` the value was 34%; for `O=c1nc2s/c(=C\c3ccco3)c(=O)n2nc1Cc1ccc(F)cc1`, 16%.
In the case of `Cc1ccc(OCCN2CCN(CC(O)Cn3c4ccccc4c4ccccc43)CC2)cc1` (stereo not drawn), the inhibition was 62%.
For the compound `Cc1ccc(S(=O)(=O)N2CCCCC2)cc1C(=O)Nc1ncn[nH]1`, the inhibition was 13%.
With `CCN1CCc2nc(NC(=O)Cc3ccc4c(c3)OCCO4)sc2C1` the figure was 26%; with `COc1ccc(NC(=O)C(c2ccccc2)N(C)C(=O)c2ccc(=O)[nH]c2)cc1` (stereo not drawn), 17%; with `O=C(CSc1nnc(-c2ccc(O)cc2)n1Cc1ccccc1)NNC(=O)c1ccc(Br)cc1`, 31%.
For `COc1ccc(/C=N/NC(=O)c2nc(-c3ccccc3)n(-c3ccccc3)n2)c(O)c1`, the inhibition is 45%.
For the compound `COc1ccc(C2Nc3ccccc3C(=O)N2c2ccc(C)cc2)cc1Cn1cc([N+](=O)[O-])cn1` (stereo not drawn), the inhibition is 20%.
In the case of `O=C(Nc1nc(-c2nc3ccccc3s2)cs1)C1COc2ccccc2O1` (stereo not drawn), the inhibition was 19%.

For orientation: inhibition means the relative decrease from the control value, in per cent.
